Several values for one entry are separate records, joined by “and”; a condition that tells them apart may be missing. Identical values can stand only once. Hit rate of the full screen: of about 16,000 compounds, about 2,600 (16%) were called active. Not shown: some 20% with an inconclusive outcome. Calls come from the whole dose curve; as a rule, active = well fitted curve in the direction sought with a large enough effect; inconclusive = small, poorly fitted or top-dose-only effect, or effect the other way; inactive = no such curve, though single readings can be large or run the other way. These entries were drawn from the full list. Some structures have more than one record in an assay (separate samples or runs), and their calls can disagree.
% is set by controls: 0 for no effect and ±100 for the full control effect.

The target in the test is Cytochrome P450 2D6 (Homo sapiens) (UniProt P10635). The test is described as follows: Cytochrome panel assay with activity outcomes. The settings on record: recombinant CYP, pro-luciferin dealkylation, luminescence, p450-cyp2d6; series mostly up to 57.1 µM.
Cytochrome P450 2D6 (Homo sapiens), sequence (P10635 whole entry, looked up): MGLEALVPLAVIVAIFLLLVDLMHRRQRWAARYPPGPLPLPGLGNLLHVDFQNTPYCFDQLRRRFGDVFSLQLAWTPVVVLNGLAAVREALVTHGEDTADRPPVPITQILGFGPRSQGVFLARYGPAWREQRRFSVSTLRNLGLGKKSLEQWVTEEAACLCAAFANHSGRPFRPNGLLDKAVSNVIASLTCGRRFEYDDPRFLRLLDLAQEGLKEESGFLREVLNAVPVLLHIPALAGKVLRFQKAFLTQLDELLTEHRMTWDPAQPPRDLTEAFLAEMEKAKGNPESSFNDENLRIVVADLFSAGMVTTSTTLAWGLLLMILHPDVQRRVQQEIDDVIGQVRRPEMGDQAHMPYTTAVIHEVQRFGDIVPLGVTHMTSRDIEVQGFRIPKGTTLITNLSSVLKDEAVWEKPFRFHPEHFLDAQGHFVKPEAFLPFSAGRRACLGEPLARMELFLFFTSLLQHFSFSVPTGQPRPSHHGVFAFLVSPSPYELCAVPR
In the case of `Cc1ccc(S(=O)(=O)Nc2nc3ccccc3nc2N2CCc3ccccc3C2)cc1`, the AC50 entry is “inactive”.

As to `O=C(OC1CCN(c2ccc([N+](=O)[O-])cc2)CC1)c1ccccc1`, the AC50 result was “inactive”.

`COc1ccc(C)cc1NC(=O)CSc1nnc(-c2ccc(OC)c(OC)c2)n1N`: the AC50 result is “inactive”.

Consider `N#Cc1ccc(C2=NC(C(F)(F)F)(C(F)(F)F)c3c(n(Cc4ccco4)c(=O)[nH]c3=O)N2)cc1`, for which the AC50 result is “inactive”.

With `O=C(C[n+]1cccc(NC(=O)c2ccccc2)c1)c1ccc(NC(=O)c2ccccc2)cc1`, the AC50 is 14.1 µM (active).

As for `CCN1C(=O)[C@H]2[C@H]3[C@H](O)[C@H](O)C/C(=N/NC(=O)OCc4ccccc4)[C@@H]3CC[C@@H]2C1=O`, the activity, negative = inhibition was 10.8% [at 11.4 µM] (inactive).

As to `Cc1ccc2c(c1)-c1c(cnn1CC(=O)O)CO2`, the AC50 result was “inactive”.

`O=C1C2C3c4ccccc4C(c4ccccc43)C2C(=O)N1c1nc(-c2ccccc2)cs1` (stereo unspecified): the AC50 entry is “inactive”.

Take `Cc1ccc(C(=O)NCCCN2CCOCC2)cc1N1CCCC1=O`: the AC50 result is “inactive”.

Take `Cc1ccc(C(=O)O/N=C/c2c(Cl)n(C)c3ccccc23)cc1`: the AC50 result is “inactive”.

`C/C(CC(=O)Nc1cc(C)ccn1)=N\NC(=O)COc1cccc(C)c1`: the AC50 result is “inactive”.

Regarding `CNc1cc(-c2ccccc2CN(C)C)ncn1`, the AC50 was 0.631 µM (active).

On to `Cc1ccc2nc(SCc3nnc(-c4ccccc4[N+](=O)[O-])o3)c(C#N)cc2c1`, for which the AC50 result is “inactive”.

With `O=C(c1cc(-c2ccco2)on1)N1CCOCC1`, the AC50 entry was “inactive”.

For `Cc1c(Cl)cccc1NC(=O)CC1NCCNC1=O` (stereo unspecified), the AC50 entry was “inactive”.

As to `O=C(CSc1ncnc2nc[nH]c12)c1ccccc1`, the activity, negative = inhibition is -6.92% [at 11.4 µM] (inactive).

Regarding `O=C1NCCc2c1[nH]c1ccccc21`, the AC50 entry is “inactive”.

Consider `Cc1cc(C)n(-c2ccc(F)cc2)c(=O)c1C(=O)O`, for which the AC50 result is “inactive”.

Regarding `CCSC(=N)N`, the concentration at half-maximal activity (AC50) result is “inactive and 3.98 µM (active)”.

As for `Cn1c(SC2CCCCC2=O)nnc1-c1ccncc1` (stereo unspecified), the AC50 result was “inactive”.

As to `C[C@@]12CCC(=O)C=C1CC[C@@H]1[C@@H]2[C@H](O)C[C@]2(C)[C@@H]1CC[C@]2(O)C(=O)CO`, the AC50 entry is “inactive”.

Consider `CC(C)=CCC/C(C)=C/CC/C(C)=C/CSc1ccccc1C(=O)O`, for which the AC50 entry is “inactive”.

In the case of `O=C(O)/C=C\C(=O)Nc1cccc2c1-c1ccccc1C2=O`, the activity, negative = inhibition is 10.1% [at 11.4 µM] (inactive).

Consider `COc1ccc(-c2cc(C(=O)Nc3cc(OC)c(OC)c(OC)c3)no2)cc1OC`, for which the AC50 entry was “inactive”.

On to `CC(C)NC(=O)N1CCCC2(CCN(C(=O)c3ccco3)CC2)C1`, for which the AC50 is 2.51 µM (active).

With `CC(C)CC(c1nnnn1C(C)C)N1CCN(c2ccccc2)CC1` (stereo unspecified), the AC50 entry was “inactive”.

On to `O=C1CCCC2=C1C(c1ccc(Cl)cc1)C1C(=O)c3ccccc3C1=N2` (stereo unspecified), for which the concentration at half-maximal activity (AC50) is 25.1 µM (active).

As to `Cc1ccc(S(=O)(=O)N(CCCN2CCCC2=O)Cc2cc3c(C)ccc(C)c3[nH]c2=O)cc1`, the AC50 was 14.1 µM (active).

Consider `C=CCN(CC=C)C(=S)NC(=O)c1ccc(OC)c(Br)c1`, for which the AC50 was 0.708 µM (active).

As for `CC(=O)N(C[C@@H](C)C(=O)O)c1c(I)cc(I)c(N)c1I`, the AC50 entry was “inactive”.

Consider `CCN(CC)C(=O)CCNS(=O)(=O)c1ccc(C)cc1`, for which the AC50 result is “inactive”.

`CSC(=N)N`: the AC50 result is “inactive and 50.1 nM (active)”.

With `CCC(=O)O[C@@]1(C(=O)SCF)[C@@H](C)C[C@H]2[C@@H]3C[C@@H](F)C4=CC(=O)C=C[C@@]4(C)[C@]3(F)[C@@H](O)C[C@]21C`, the AC50 result was “inactive”.

On to `C=C1CC[C@H](O)C/C1=C/C=C1\CCC[C@]2(C)[C@H]1CC[C@H]2[C@@H](C)/C=C\[C@@H](C)C(C)C`, for which the AC50 entry was “inactive”.

Regarding `COc1ccc2cc(CCNC(=O)C3CC3)c(=O)[nH]c2c1`, the AC50 entry was “inactive”.

`COc1ccccc1CNc1cc(-c2cccc(NS(C)(=O)=O)c2)ncn1`: the AC50 result was “inactive”.

With `CCOc1ccc(NC(=O)N2CCC(c3ccc(C)cc3)C2)cc1` (stereo unspecified), the AC50 entry was “inactive”.

For the molecule `CC(=O)OCC(=O)[C@@]1(O)CC[C@@H]2[C@H]3CCC4=CC(=O)CC[C@]4(C)[C@]3(F)[C@@H](O)C[C@@]21C`, the activity, negative = inhibition is -0.161% [at 25.6 µM] (inactive).

`Cc1cccc(CNc2ncnc3ccc(-c4ccoc4)cc23)c1`: the AC50 was 10 µM (active).

Regarding `O=C1C=C(Nc2ccc(Cl)cc2)CC(c2ccc(Cl)cc2)C1` (stereo unspecified), the AC50 was 8.91 µM (active).

`CN(C)C(=O)c1ccc(-c2ccc3ncnc(N4CCNCC4)c3c2)cc1`: the AC50 result is “inactive”.

In the case of `COc1ccccc1CNC(=O)C1CC(=O)N(C2CCCC2)C1` (stereo unspecified), the AC50 entry is “inactive”.

Regarding `Cn1c(=O)c(-c2cc(F)cc(F)c2)nc2cnc(Oc3ccccc3)nc21`, the AC50 entry was “inactive”.

For the molecule `COC(=O)[C@@]1(Cc2ccc(F)cc2)[C@@H]2C(=CC(=O)[C@H]2CC(=O)C(=O)N(C)C)CN1C(=O)c1ccccc1`, the AC50 result was “inactive”.

For `CCCOc1ccccc1-c1nc2n[nH]nc2c(=O)[nH]1`, the AC50 result was “inactive”.

Regarding `N[C@H](C(=O)O)c1ccc(C(=O)O)cc1`, the AC50 result is “inactive”.

On to `O=c1cnc2cnc(Nc3ccccc3)nc2n1C1CC1`, for which the AC50 result was “inactive”.

Turning to `O=C(O)c1c[nH]c2cc(OCc3ccccc3)ccc2c1=O`, the activity, negative = inhibition was 4.69% [at 11.4 µM] (inactive).

Consider `NS(=O)(=O)c1ccc(NCc2cnc3ccccc3n2)cc1`, for which the activity, negative = inhibition is 16.5% [at 11.4 µM] (inactive).

For `O=C1C[C@@H](O)[C@@H](O)[C@H]2[C@@H]3C(=O)N(Cc4ccc5c(c4)OCO5)C(=O)[C@@H]3CC[C@H]12`, the activity, negative = inhibition is 14% [at 11.4 µM] (inactive) and -16.6% [at 11.4 µM] (inactive).

With `CCOc1cc(C#N)c(NC(=O)c2cccnc2)cc1OCC`, the AC50 entry is “inactive”.

On to `O=C(Nc1cc(Sc2ccccn2)cc([N+](=O)[O-])c1)c1ccc([N+](=O)[O-])cc1`, for which the AC50 result is “inactive”.

As for `CC(=O)c1ccc(NC(=O)C2(c3ccccc3)CCOCC2)cc1`, the AC50 entry is “inactive”.

In the case of `Cc1ccccc1-c1cncnc1N1CCN(C)CC1`, the AC50 is 12.6 µM (active).

On to `Cc1cccc(NC(=S)NC(=O)c2cc(-c3ccccc3)nc3ccccc23)c1`, for which the AC50 entry is “inactive”.

In the case of `Cn1cc(C(=O)N/N=C/C(Br)=C\c2ccccc2)ccc1=O`, the AC50 entry is “inactive”.

For `CCn1c(SCC(=O)NC2CCCc3ccccc32)nnc1-c1cccs1` (stereo unspecified), the AC50 entry was “inactive”.

With `COc1cccc(-c2cncnc2NCCc2cnc[nH]2)c1`, the AC50 was 7.94 µM (active).

For `O=C(Cn1nnc2ccccc21)N1CCCCC1`, the AC50 entry was “inactive”.

For the molecule `COC(=O)c1ccc(C2C(Oc3ccccc3)C(=O)N2CCc2ccc(OC)c(OC)c2)cc1` (stereo unspecified), the AC50 result is “inactive”.

As to `COc1ccc(NC(=O)N2CCC3(CC2)CCN(C(=O)c2cccc(F)c2)CC3)cc1`, the AC50 entry was “inactive”.

As to `Cc1ccc(C(=O)Cn2nnc3c(sc4nc5c(c(-c6ccccc6)c43)CCC5)c2=O)cc1`, the AC50 result was “inactive”.

As to `CCCc1nnc(SCC(=O)N2C(C)CCCC2C)n1CCCOC` (stereo unspecified), the AC50 entry was “inactive”.

In the case of `Cc1nc2nc(-c3ccc(Cl)cc3)nn2c(C)c1Cl`, the AC50 entry was “inactive”.

`CC(C)=CCC/C(C)=C/CO/N=C1/C[C@@H](O)[C@@H](O)[C@@H]2[C@@H]3C(=O)N(C[C@@H]4CCCO4)C(=O)[C@H]3CC[C@H]12`: the activity, negative = inhibition was -9.15% [at 11.4 µM] (inactive).

With `COc1cccc(C2C(C(=O)c3cc4ccccc4o3)=C(O)C(=O)N2c2cc(C)on2)c1OC` (stereo unspecified), the AC50 result was “inactive”.

For `COc1ccc2c(c1)-c1ccccc1S(=O)(=O)N2C(C)=O`, the AC50 entry is “inactive”.

As for `CC[C@@H]1CN2CCc3cc(OC)c(OC)cc3[C@H]2C[C@@H]1C[C@H]1NCCc2cc(OC)c(OC)cc21`, the activity, negative = inhibition is 1.63% [at 25.6 µM] (inactive).

As to `c1ccc2c(c1)oc1c(NCCCn3ccnc3)ncnc12`, the AC50 is 1.26 µM (active).

With `Cc1c(NC(=O)C2CCN(S(=O)(=O)c3ccc(Cl)cc3)CC2)c(=O)n(-c2ccccc2)n1C`, the AC50 entry was “inactive”.

For `C=CCSc1nc(NC)c2sccc2n1`, the AC50 result was “inactive”.

For the molecule `[Cu].[O-]/N=C1/C(=[OH+])Nc2ccccc21.[O-]Nc1c(O)[nH]c2ccccc12`, the activity, negative = inhibition is -7.87% [at 11.4 µM] (inactive).

Consider `Cc1ccc2[nH]c3nc(CCCn4ccnc4-c4ccccc4)nnc3c2c1`, for which the activity, negative = inhibition was -15.6% [at 11.4 µM] (inactive).

As to `CCOc1cc(S(=O)(=O)N(Cc2ccccc2)Cc2ccccc2)c(OCC)cc1-n1cnnn1`, the AC50 entry was “inactive”.

In the case of `COc1ccccc1CN1CC[C@@]2(CCCN(C(C)=O)C2)C1`, the AC50 is 3.16 µM (active).

In the case of `COC(=O)c1ccc(N2CCN(c3ccccc3)CC2)c(NC(=O)C2CC2)c1`, the AC50 entry is “inactive”.

With `N[C@@H](C(=O)O)c1ccc(C(=O)O)cc1`, the AC50 result is “inactive”.

For `CCN(Cc1ccncc1)C(=O)[C@@H](CO)c1ccccc1`, the AC50 entry is “inactive”.

Consider `CN(C)/C=C/C(=O)c1ccc(Cl)cc1`, for which the AC50 entry was “inactive”.

Regarding `CCn1c(COc2ccccc2)nnc1SCC(=O)c1cccc([N+](=O)[O-])c1`, the AC50 entry was “inactive”.

`C/C(=N\NC(=S)Nc1ccc(F)cc1)C1CC1`: the AC50 result is “inactive”.

For the molecule `ON(CCc1ccccn1)Cc1ccccc1`, the activity, negative = inhibition was -0.364% [at 11.4 µM] (inactive).

As to `Cc1ccc(S(=O)(=O)N[C@H](CO)C(=O)O)cc1`, the activity, negative = inhibition was 1.97% [at 11.4 µM] (inactive).

Turning to `Cn1c(SCC(=O)c2ccc3c(c2)Cc2ccccc2-3)nnc1-c1ccccc1`, the AC50 result is “inactive”.

For the molecule `CCCCCN=c1ccn(Cc2ccccc2)c2ccccc12`, the AC50 is 10 µM (active).

In the case of `Cc1ccc(C(=O)Nc2ccc(N3CCOCC3)nc2)cc1`, the AC50 entry is “inactive”.

In the case of `O=C(O)CCC(=O)N1CCN(c2ccccn2)CC1`, the AC50 entry was “inactive”.

With `C[N+](C)(C)c1ncnc2c1ncn2[C@@H]1CCCCO1`, the activity, negative = inhibition is -6.66% [at 11.4 µM] (inactive).

Consider `CCCN(CC1CC1)c1nc(C)nc(Nc2c(Cl)cc(Cl)cc2Cl)c1Cl`, for which the AC50 was 1.58 µM (active).

`COc1ccc(NC(=O)C2c3cc(OC)c(OC)cc3C(=O)N(C)C2c2cccnc2)cc1OC` (stereo unspecified): the AC50 result is “inactive”.

Regarding `O=C(Nc1ccn(Cc2ccccc2F)n1)c1ccc(COc2cc(Cl)ccc2Cl)o1`, the AC50 entry is “inactive”.

As to `COc1ccc(S(=O)(=O)Nc2ccc(S(=O)(=O)N3CCCCC3)cc2)cc1C`, the AC50 entry was “inactive”.

As to `CCCCn1c(SCC(=O)Nc2nccs2)nc2ccccc2c1=O`, the AC50 result is “inactive”.

Take `CCCN=C(N)NCCC[C@H](N)C(=O)O`: the concentration at half-maximal activity (AC50) is 7.94 µM (active).

On to `Nc1cc(=O)[nH]c(SCC(=O)Nc2ccc(S(=O)(=O)N3CCOCC3)cc2)n1`, for which the AC50 result is “inactive”.

Take `C[C@H](Oc1ccccc1)C(=O)N[C@@H]1C(=O)N2[C@@H]1SC(C)(C)[C@@H]2C(=O)O`: the AC50 result was “inactive”.

With `CCCC[S@@](=N)(=O)CC[C@@H](N)C(=O)O`, the AC50 result was “inactive”.

For the molecule `CCOC(=O)N1CCC(NS(=O)(=O)c2ccc3c(c2)C(C)(C)C(=O)N3C)CC1`, the AC50 result was “inactive”.

`COc1cc2c(C(=O)N3CCN(C)CC3)c(C)n(-c3ccccc3)c2cc1Br`: the AC50 result is “inactive”.

On to `N=c1sc2ccccc2n1CCS` (tested in a mixture with another compound), for which the AC50 is 0.316 µM (active).

Regarding `Cc1ccccc1-n1c(=O)cc(N2CC(C)OC(C)C2)[nH]c1=O` (stereo unspecified), the AC50 entry is “inactive”.

Source of the values: PubChem BioAssay AID1851 (National Center for Advancing Translational Sciences (NCATS), 2009).
